Results published in PubChem BioAssay (EPA / NIEHS).
Results filed as inconclusive are left out. Calls of active or inactive are those of the source. The calls were made as follows: active = hit-call score of the fitted dose curve at least 0.9, where 1 is the maximum; inconclusive = response in the unintended direction; inactive = score below 0.9.

System: not listed separately
Assay: Tanguay_ZF_120hpf_ActivityScore_legacy: (Legacy) Oregon State University Tanguay Lab 120 Hour Post-fertilization zebrafish Assay Score for Activity (AID 2283742)
In short: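 Binary scoring of mortality and morphology by brightfield at 24 and 120 hpf, summarised into one activity score from 18 components relative to DMSO. Wild-type Tropical 5D zebrafish, chorion removed at 4 hpf, static exposure 6–120 hpf, 28 °C.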

Structure (SMILES) | outcome
O=C(O)C1C2CCC(O2)C1C(=O)O (centres undefined) | inactive
N#CC(Br)(Br)C(N)=O | inactive
C1=Cc2cccc3cccc1c23 | inactive
OCCCl | inactive
C=CCc1ccc2c(c1)OCO2 | inactive
CC(C)(O)c1cnn2c(-c3ccc(F)c(-c4c(F)cccc4C#N)c3)cnc2n1 | inactive
CC(C)(C)OOC(=O)c1ccccc1 | inactive

System: Thyroperoxidase (TPO), gene 445522
Assay: CCTE_Simmons_GUA_TPO: CCTE's Guaiacol Assay for Thyroperoxidase (TPO) Inhibition, Simmons Lab (AID 2283750)
In short: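 Porcine thyroid microsomes (25 ug) in 200mM potassium phosphate, preincubated 30 s at 37C with compound (8 concentrations, 5 nM–87.5 uM) and 35mM guaiacol; 1mM H2O2 starts reaction. Absorbance change at 450nm over first 80 s; loss of signal versus DMSO, three replicates.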

Structure (SMILES) | AC50
CN(C)c1ccccc1 | 23.7 µM (active)
CN(C)[C@@H]1C(=O)C(C(N)=O)=C(O)[C@@]2(O)C(=O)C3=C(O)c4c(O)cccc4[C@@](C)(O)[C@H]3C[C@@H]12 | 117 µM (active)
Nc1ccc(Cc2ccc(N)cc2)cc1 | 0.352 µM (active)

Target: Luciferin 4-monooxygenase (Photinus pyralis) (UniProt P08659)
Assay: CCTE_Simmons_QuantiLum_inhib_2: CCTE's Firefly Luciferase Inhibition Assay, Simmons Lab (AID 2283767);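 as to AC50: potency for inhibitors that lower luciferase luminescence relative to DMSO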
In short: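 Eight-point titrations of each chemical, 5 nM–87.5 uM final in 0.5% DMSO, were run in three biological replicates against recombinant luciferase for 30 min at 37C. Bioluminescence signal loss, read on reagent injection, gave the inhibition endpoint.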

Chain of Luciferin 4-monooxygenase (Photinus pyralis) (P08659 whole entry, looked up): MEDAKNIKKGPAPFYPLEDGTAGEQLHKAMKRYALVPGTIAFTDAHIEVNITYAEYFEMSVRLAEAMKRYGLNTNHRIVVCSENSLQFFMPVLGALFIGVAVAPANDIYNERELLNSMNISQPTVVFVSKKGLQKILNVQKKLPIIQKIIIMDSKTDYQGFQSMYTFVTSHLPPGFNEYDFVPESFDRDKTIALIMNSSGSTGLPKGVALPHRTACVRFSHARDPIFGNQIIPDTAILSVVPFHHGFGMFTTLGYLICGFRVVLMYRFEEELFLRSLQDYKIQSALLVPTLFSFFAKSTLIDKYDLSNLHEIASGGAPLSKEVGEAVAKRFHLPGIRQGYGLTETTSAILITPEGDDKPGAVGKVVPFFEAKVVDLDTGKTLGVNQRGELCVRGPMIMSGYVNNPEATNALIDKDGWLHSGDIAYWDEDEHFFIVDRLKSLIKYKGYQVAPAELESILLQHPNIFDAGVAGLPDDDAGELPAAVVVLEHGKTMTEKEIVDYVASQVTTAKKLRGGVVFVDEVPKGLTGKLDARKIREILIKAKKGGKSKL

Structure (SMILES) | AC50 | outcome
Cc1ccc(N=C=O)cc1N=C=O | 22.6 µM (active) | 
CCCCC(CC)COC(=O)c1ccc(C(=O)OCC(CC)CCCC)c(C(=O)OCC(CC)CCCC)c1 (centres undefined) |  | inactive
CN(C)c1ccccc1 |  | inactive
CN(C)[C@@H]1C(=O)C(C(N)=O)=C(O)[C@@]2(O)C(=O)C3=C(O)c4c(O)cccc4[C@@](C)(O)[C@H]3C[C@@H]12 |  | inactive
Nc1ccc(Cc2ccc(N)cc2)cc1 |  | inactive
Oc1ccccc1Cl |  | inactive
c1ccc(NNc2ccccc2)cc1 | 20.4 µM (active) | 
N#CC(Br)(Br)C(N)=O |  | inactive
C=CCc1ccc2c(c1)OCO2 |  | inactive
